Screening results deposited in PubChem by National Center for Advancing Translational Sciences (NCATS).
Rows were chosen to be rich in hits. Some 5.8% of all compounds tested hit in one or more screens of this group.
MCF10A rereplic: A quantitative high throughput screen for small molecules that induce DNA re-replication in MCF 10a normal breast cells; MCF 10A DNA re-replication, Hoechst nuclear intensity, 48 h; Potency, µM (series often up to 46.1 µM), without a hit: at the top dose activity, positive = re-replication, usual class: activators; AID 624296, 2012; 350,000 compounds, 2.9% hits; also: % of control where 0% means no effect; nearly all actives have a fitted effect of over 50% in size
PINK1 expr mod: A Quantitative High throughput Screen to Identify Chemical Modulators of PINK1 Expression | PINK1 immunofluorescence, high-content cytometry, 24 h | Potency, µM (series often up to 76.6 µM), without a hit: top-dose activation (PINK1 increase), hits mostly activators | 410,000 compounds, 0.2% hits | AID 624263, 2012; active = well fitted activation curve with a large enough effect; inconclusive = small, poorly fitted or top-dose-only effect; cell line not stated here; also: % of control where 0% means no effect; nearly all actives have a fitted effect of over 65% in size
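A stable cell line was treated with compounds at 5 concentrations for 24 hours, with CCCP as control. PINK1 levels and mitochondrial localization were measured by immunofluorescence with mitochondrial, cell and nuclear markers after fixation, read by laser-scanning cytometry.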
SW480 rerep: A quantitative high throughput screen for small molecules that induce DNA re-replication in SW480 colon adenocarcinoma cells. SW480 DNA re-replication, Hoechst DNA content imaging, 48 h. Potency, µM (doses to about 46.1 µM), for the others: top-dose re-replication activation, usual class: activators. 340,000 compounds, 1.8% hits; also: % of control where 0% means no effect; nearly all actives have a fitted effect of over 55% in size
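Quantitative HTS format with DMSO vehicle controls; 48 hr drug incubation at 37 C, then 40 min Hoechst staining and scanning imager measurement at 405 nm excitation.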
KB-V1 MDR tox: qHTS assay for MDR1-selective chemotherapeutics: Primary screen using the drug-selected MDR subline cells KB-V1; AID 1347076, 2019; KB-V1 MDR cells viability, CellTiter-Glo, 72 h; 400,000 compounds, 3.4% hits; Potency, µM (highest dose often 46.1 µM), most hits filed as cytotoxic; also: % is scaled to controls: 0 for no effect and ±100 for the full control effect; nearly all actives have a fitted effect of over 60% in size
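In this primary screen, KB-V1 cells overexpressing P-gp are incubated with library compounds (lowest to highest concentration) for 72 h at 37 degrees C before a luminescent ATP viability read.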
KB-3-1 tox: qHTS assay for MDR1-selective chemotherapeutics: Primary screen using the parental adenocarcinoma cell KB-3-1; KB-3-1 viability, CellTiter-Glo ATP luminescence, 72 h; Potency, µM (doses to about 46.1 µM), hits mostly cytotoxic; 400,000 compounds, 1.4% hits; AID 1347075, 2019; also: % is scaled to controls: 0 for no effect and ±100 for the full control effect; nearly all actives have a fitted effect of over 60% in size
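KB-3-1 parental drug-naive adenocarcinoma cells in DMEM/10% FBS, incubated 72 h at 37 C with pin-transferred compounds across a concentration series. Viability by CellTiter-Glo luminescence; concentration-response curves fitted after normalization.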
ALOX12 inh: Primary qHTS assay for inhibitors of human arachidonate 12S-lipoxygenase (ALOX12): Round 2; Polyunsaturated fatty acid lipoxygenase ALOX12 (Homo sapiens), P18054; purified 12hLO, xylenol orange hydroperoxide absorbance; Potency, µM (top dose mostly 108 µM), for inactives: at the highest dose activity change, negative = inhibition, actives largely listed as inhibitors; 580,000 compounds, 1.1% hits; AID 1671190, 2021; also: % is scaled to controls: 0 for no effect and ±100 for the full control effect
Target sequence (P18054 whole entry, looked up): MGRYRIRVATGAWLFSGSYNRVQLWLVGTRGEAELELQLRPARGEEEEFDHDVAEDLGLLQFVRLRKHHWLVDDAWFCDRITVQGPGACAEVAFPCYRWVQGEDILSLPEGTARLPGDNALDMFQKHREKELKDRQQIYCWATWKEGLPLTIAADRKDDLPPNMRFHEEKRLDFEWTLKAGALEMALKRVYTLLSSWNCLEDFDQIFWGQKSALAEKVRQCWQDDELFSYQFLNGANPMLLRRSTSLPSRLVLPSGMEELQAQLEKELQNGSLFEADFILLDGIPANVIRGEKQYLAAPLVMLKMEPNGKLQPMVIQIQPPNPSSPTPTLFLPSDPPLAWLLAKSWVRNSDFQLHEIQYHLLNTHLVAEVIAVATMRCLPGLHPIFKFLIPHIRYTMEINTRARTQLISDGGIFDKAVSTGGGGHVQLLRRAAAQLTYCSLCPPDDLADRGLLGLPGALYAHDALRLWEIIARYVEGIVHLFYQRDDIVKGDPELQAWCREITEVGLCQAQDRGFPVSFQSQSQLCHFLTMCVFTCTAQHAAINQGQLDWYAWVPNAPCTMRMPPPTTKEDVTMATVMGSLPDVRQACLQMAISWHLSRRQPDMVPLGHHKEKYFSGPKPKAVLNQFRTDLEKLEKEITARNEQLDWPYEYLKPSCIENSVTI
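Purified human 12hLO (150 nM final) in 25 mM Hepes, 0.01% Triton X-100, pH 7.0 was preincubated 15 min at room temperature with compound. Then 40 uM arachidonic acid was added, 30 min. Hydroperoxide was read by Fe-XO absorbance ratio 573/405 nm.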
* hit, by the source's call; ! = repeats disagree; [ ] = another dose, or the depositor's remark. Unless noted, calls follow the shape of the dose curve; as a rule, active = well fitted curve in the direction sought with a large enough effect; inconclusive = small, poorly fitted or top-dose-only effect, or another doubt; inactive = no such curve, though single readings can be large; an effect the other way counts as inactive or inconclusive. Potency is read from the fitted curve at half-maximal effect.

What do the screens show for `Cc1cccc(C)c1NC(=S)NC(=O)c1ccc(Br)o1`?
MCF10A rereplic: 4%; PINK1 expr mod: 1%; SW480 rerep: -6%; KB-V1 MDR tox: inconclusive; KB-3-1 tox: inactive; ALOX12 inh: 45µM*

How did CCNC(=O)c1cc2c(c(-c3cccc(-c4cccnc4)c3)n1)[C@H](CCO)N(S(C)(=O)=O)C2 do in these assays?
PINK1 expr mod: 6%; KB-V1 MDR tox: inconclusive; KB-3-1 tox: 2.9µM*; ALOX12 inh: -14%

Results for O=C1CCCc2[nH]cc(-c3ccccc3)c21 ?
ALOX12 inh: -18%

What do the screens show for `COc1cc(C(=O)C(=O)c2cc(OC)c(O)c(OC)c2)cc(OC)c1O`?
MCF10A rereplic: -2%; PINK1 expr mod: 3%; SW480 rerep: -2%; KB-V1 MDR tox: inactive; KB-3-1 tox: inactive; ALOX12 inh: 8%

How did COc1ccc(CNC(=O)Cn2c(=O)oc3ccccc32)cc1OC do in these assays?
MCF10A rereplic: -2%; PINK1 expr mod: 1%; SW480 rerep: -4%[9.22 µM]; KB-V1 MDR tox: inactive; KB-3-1 tox: inactive; ALOX12 inh: 442%

Results for COc1ccc(C(=O)NCCNc2nc3cc(C)cc(C)c3cc2C#N)cc1 ?
KB-V1 MDR tox: inconclusive; KB-3-1 tox: inactive; ALOX12 inh: 0%

Results for N#C/C(=C\Nc1ccc2c(c1)OCCO2)c1nc2ccccc2[nH]1 ?
MCF10A rereplic: inconclusive; PINK1 expr mod: -1%; SW480 rerep: inconclusive; KB-V1 MDR tox: 15µM*; KB-3-1 tox: inconclusive; ALOX12 inh: -16%

What do the screens show for `COc1cccc(C2=CC(=O)C[C@H](c3ccc(Cl)cc3)C2)c1OC`?
MCF10A rereplic: 23µM*; PINK1 expr mod: 0%; SW480 rerep: 0%; KB-V1 MDR tox: inactive; KB-3-1 tox: inactive; ALOX12 inh: -14%

How did N#Cc1c(NC(=O)c2ccccc2)sc2c1CCCCC2 do in these assays?
MCF10A rereplic: 2%; PINK1 expr mod: 3%; SW480 rerep: -1%; KB-V1 MDR tox: inactive; KB-3-1 tox: inactive; ALOX12 inh: -24%

Results for CC/C=C(/C)C(=O)NCCc1cccs1 ?
ALOX12 inh: -20%

Results for NNC(=O)c1cc2cc3ccccc3nc2s1 ?
MCF10A rereplic: 12µM*; PINK1 expr mod: 8%; SW480 rerep: 6%; KB-V1 MDR tox: inactive; KB-3-1 tox: inactive; ALOX12 inh: 13%

Results for Cc1ccc(-c2cnc(SCC(=O)Nc3ccc(F)c(C)c3)o2)cc1C ?
ALOX12 inh: -26%

How did Cc1cc(NC(=O)CN2CCN(S(=O)(=O)c3ccc(Cl)cc3)CC2)no1 do in these assays?
MCF10A rereplic: -4%; PINK1 expr mod: 3%[38.3 µM]; SW480 rerep: 2%; KB-V1 MDR tox: 16µM*; KB-3-1 tox: inactive; ALOX12 inh: 14%

What do the screens show for `CCN(CC)c1ccc(/C=N/NC(=S)NCc2ccc(OC)cc2)cc1`?
MCF10A rereplic: 10µM*; PINK1 expr mod: 9%; SW480 rerep: inconclusive; KB-V1 MDR tox: inactive; KB-3-1 tox: inactive; ALOX12 inh: inconclusive

Results for CC(O)(c1cccc(F)c1)c1nc(-c2ccccc2)cs1 (stereo unspecified) ?
PINK1 expr mod: 14%; KB-V1 MDR tox: inactive; KB-3-1 tox: inactive; ALOX12 inh: 10µM*

Results for Cc1oc2c(O)c(O)ccc2c(=O)c1-c1ccc(Cl)cc1 ?
MCF10A rereplic: -7%; PINK1 expr mod: -1%; SW480 rerep: inconclusive; KB-V1 MDR tox: inactive; KB-3-1 tox: inactive; ALOX12 inh: 5.6µM*

How did O=C(Nc1ccccc1Cl)c1ccc([N+](=O)[O-])o1 do in these assays?
MCF10A rereplic: 13µM*; PINK1 expr mod: 0%; SW480 rerep: 7.3µM*; KB-V1 MDR tox: inactive; KB-3-1 tox: 23µM*; ALOX12 inh: inconclusive

Results for COc1ccc(-c2cc3c(nn2)-c2ccccc2C3=O)cc1 ?
MCF10A rereplic: -25%; PINK1 expr mod: 0%; SW480 rerep: 12%; KB-V1 MDR tox: 7.3µM*; KB-3-1 tox: inconclusive; ALOX12 inh: 8%

Results for C=CCn1c(NC(=O)c2ccc(Br)o2)c(S(=O)(=O)c2ccccc2)c2nc3ccccc3nc21 ?
MCF10A rereplic: 12µM*; PINK1 expr mod: inconclusive; SW480 rerep: 17%; KB-V1 MDR tox: inconclusive; KB-3-1 tox: inactive; ALOX12 inh: 1%

How did COc1cc(OC)cc(C(=O)Oc2cc(C)cc(C)c2)c1 do in these assays?
ALOX12 inh: 2%

Results for COC1CCN(c2cc(-c3ccccn3)nc3c(C)noc23)CC1 ?
ALOX12 inh: 18%[176 µM]

What do the screens show for `C/C(N)=C(/C#N)C(=O)COC(=O)c1cc(-c2ccc(Br)cc2)nc2ccccc12`?
MCF10A rereplic: inconclusive; PINK1 expr mod: 1%; SW480 rerep: inconclusive; KB-V1 MDR tox: 21µM*!; KB-3-1 tox: inconclusive; ALOX12 inh: -3%

What do the screens show for `c1ccc(-c2nnnc3ccccc23)cc1`?
MCF10A rereplic: -1%; PINK1 expr mod: 2%; SW480 rerep: -10%; KB-V1 MDR tox: inactive; KB-3-1 tox: inactive; ALOX12 inh: -12%

What do the screens show for `COc1ccc(NC(=S)N(Cc2ccc(Cl)cc2)Cc2ccc(C(=O)O)cc2)cc1Cl`?
MCF10A rereplic: 8%; PINK1 expr mod: 2%; SW480 rerep: -71%; KB-V1 MDR tox: inactive; KB-3-1 tox: inactive; ALOX12 inh: inconclusive

What do the screens show for `COc1ccc(NS(=O)(=O)c2cccc(-c3n[nH]c(=S)n3Cc3ccccc3)c2)cc1`?
MCF10A rereplic: 9%; PINK1 expr mod: 1%; SW480 rerep: -5%; KB-V1 MDR tox: inactive; KB-3-1 tox: inactive; ALOX12 inh: 32µM*
